Common to all, as to assay: NCI-60 one-dose screen, 48 h (100 = growth as untreated, 0 = no growth, -100 = all killed)
Holding throughout (details): 10 µM unless noted

Assay [1] concerns NCI-H23 lung.
The test system of assay [2] is NCI-H226 lung.
Assay [3] has as its system NCI-H322M lung.
Assay [4] deals with HOP-62 NSCLC.
Assay [5] deals with NCI-H460 lung.
Assay [6] deals with HOP-92 NSCLC.
The test system of assay [7] is NCI-H522 lung.
In assay [8] the test system is A549/ATCC NSCLC.
Assay [9] deals with 786-0 renal.
The subject of assay [10] is COLO 205 colon.
The subject of assay [11] is DU-145 prostate.
For assay [12], the system named is K-562 leukemia.
Assay [13] concerns MALME-3M melanoma.
Assay [14] has as its system MDA-MB-231 breast.
Assay [15] deals with RXF 393 renal.
The test system of assay [16] is SF-268 CNS.
For assay [17], the system named is SF-295 CNS.
Assay [18] relates to SF-539 CNS.
Assay [19] deals with UACC-257 melanoma.
The test system of assay [20] is M14 melanoma.

The panel holds about 83,000 compounds, 20% with a hit somewhere; the sample as a whole holds those more often.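 Method: cells in 96-well plates; compound added at one concentration; 48 h incubation; percent growth measured; values under 10 scored active.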 A number with no mark means an inactive call. Activity calls are given as the source filed them.

With `Cc1ccc(Nc2nc(N)nc(CSCC(=O)NN)n2)cc1`, the growth in assay [1] was 98.8%; in assay [2], 97.8%; in [3] it was 100%; in assay [4], 101%; in [5] it was 107%; in [6], 95.6%. Besides, the growth in assay [7] was 96.7%; in [8], 107%; in assay [9], 100%; in assay [10] it was 110%; in assay [11] it was 103%; in assay [12], 96.6%. Also, the growth in [13] is 111%; in assay [14], 98.9%; in [15], 103%; in assay [16] it was 97.9%; in assay [17], 99.3%; in assay [18] it was 95.1%. Besides, the growth in assay [19] is 108%; in assay [20], 114%.

Take `CCCCn1c(=O)c2c(nc3n2CCCN3CCc2ccc(OCC(=O)NCCN(CC)CC)cc2)n(CCCC)c1=O`: the growth was 68.7% in assay [1]; 72.9% in [2]; 94.4% in assay [3]; 56.1% in assay [4]; 56.9% in [5]; 27.8% in [6]. The growth in [7] is 44.1%; in assay [8] it was 64.2%; in assay [9], 11.3%; in assay [10], 25.7%; in assay [11] it was 66.1%; in assay [12] it was -6.6% (active). Besides, the growth in assay [13] is -52.9% (active); in [14], 14.4%; in [15], 47.2%; in [16], 63.2%; in assay [17], -22.3% (active); in assay [18], 54.7%. Besides, the growth in assay [19] was -39% (active); in [20], -79.2% (active).

Take `O=S(=O)(Nc1cccc(Cl)c1)c1ccc(-c2cnc(C3CC3)o2)cc1`: the growth is 29.3% in assay [1]; 40.9% in assay [2]; 48.1% in assay [3]; 31.9% in assay [4]; 16.5% in assay [5]; 20.5% in assay [6]. For the same molecule, the growth in assay [7] was -1.89% (active); in [8], 38.4%; in assay [9] it was 28.4%; in assay [10], 0.342% (active); in assay [11] it was 20.4%; in assay [12], 9.52% (active). Further, the growth was 58.2% in assay [13]; 23.3% in assay [14]; 13.8% in assay [15]; 51% in assay [16]; 15.5% in assay [17]; -0.0211% (active) in assay [18]. Moreover, the growth in assay [19] was 63.8%; in [20], 16.2%.

With `Cc1ccc(-c2c(-c3ccccc3)c(=O)oc3ccc(C)cc23)cc1`, the growth in assay [1] was 96.1%; in assay [2], 89.6%; in assay [3] it was 97.8%; in assay [4] it was 101%; in assay [5], 93.8%; in [6] it was 84%. For the same molecule, the growth is 107% in [7]; 91% in assay [8]; 105% in assay [9]; 91.4% in assay [10]; 116% in [11]; 76% in assay [12]. The growth is 92.9% in [13]; 91% in assay [14]; 107% in assay [15]; 91.8% in assay [16]; 104% in [17]; 109% in [18]. Also, the growth in [19] was 86.8%; in assay [20], 102%.

Take `Cc1cc(NCc2cc(Nc3ccnc4cc(Cl)ccc34)ccc2F)nc(Cl)n1`: the growth is 32.8% in [1]; 52.4% in assay [2]; 71.9% in assay [3]; 54.5% in assay [4]; 48.4% in assay [5]; 31.9% in assay [6]. For the same molecule, the growth in [7] was 36.2%; in [8], 56.7%; in assay [9], 50.7%; in [10] it was 44.2%; in assay [11], 60%; in assay [12], 19.8%. Moreover, the growth was 76.8% in assay [13]; 43.5% in assay [14]; 62.9% in assay [15]; 72.2% in assay [16]; 34.2% in assay [17]; 73.3% in assay [18]. In addition, the values for the growth in assay [19] and in assay [20] were 35.7% and 38.7%, respectively.

`CCOC(=O)/C=C/c1cc2cc(-c3csc4ccccc34)ccc2[nH]1`: the growth in assay [1] was 60.6%; in [2] it was 103%; in [3], 115%; in assay [4], 76.7%; in assay [5], 83.8%; in assay [6], 99.7%. Further, the growth in assay [7] is 40%; in assay [8], 55.5%; in assay [9], 82.4%; in [10] it was 93.4%; in assay [11], 89.5%; in assay [12] it was 25.4%. Moreover, the growth in [13] is 76.9%; in assay [14], 56.9%; in [15] it was 83.4%; in assay [16], 74.8%; in assay [17], 64.6%; in assay [18], 77.6%. Further, the growth in assay [19] was 69.5%; in assay [20] it was 68.1%.

On to `COc1cc2c(cc1-c1c(C)noc1C)ncc1nc(C3CCCCC3)n(C3CCC(OC(F)F)CC3)c12` (stereo not given), for which the growth in assay [1] is 40.8%; in assay [2] it was 62.2%; in assay [3], 54.7%; in [4] it was 38.3%; in assay [5], 37.3%; in assay [6], 1.82% (active). The growth in assay [7] was -12.2% (active); in assay [8], 25.3%; in [9] it was 41.4%; in assay [10] it was 1.16% (active); in [11] it was 63%; in assay [12], 20.1%. For the same molecule, the growth was 41.7% in assay [13]; 35.9% in assay [14]; 36.5% in assay [15]; 57% in assay [16]; 33.9% in assay [17]; 47% in assay [18]. The growth in [19] is 40.3%; in assay [20], 39.6%.
